# In ChEMBL document CHEMBL3988442, “University of Dundee, Small-Polar-MMV Screening Library” (2021):
# For part of these data: Potency and affinity values are given separately.
# Legend:
# Parameters in all cases: scale not given: direction of the effect not stated beside the values
# [1] = molecular target: Protein translocase subunit SecA (Escherichia coli (strain K12)) (UniProt P10408); assay: Assay to Identify E. coli SecA ATPase Inhibitors; format: functional; conditions: 30 µM
# [2] = molecular target: T1, Ubiquitin-activating enzyme e1, putative (Leishmania donovani (strain BPK282A1)) (UniProt E9BSI1); assay: Leishmania donovani Ubiquitin Activating Enzyme (LdE1); format: functional; conditions: 30 µM
# T1 sequence (whole entry): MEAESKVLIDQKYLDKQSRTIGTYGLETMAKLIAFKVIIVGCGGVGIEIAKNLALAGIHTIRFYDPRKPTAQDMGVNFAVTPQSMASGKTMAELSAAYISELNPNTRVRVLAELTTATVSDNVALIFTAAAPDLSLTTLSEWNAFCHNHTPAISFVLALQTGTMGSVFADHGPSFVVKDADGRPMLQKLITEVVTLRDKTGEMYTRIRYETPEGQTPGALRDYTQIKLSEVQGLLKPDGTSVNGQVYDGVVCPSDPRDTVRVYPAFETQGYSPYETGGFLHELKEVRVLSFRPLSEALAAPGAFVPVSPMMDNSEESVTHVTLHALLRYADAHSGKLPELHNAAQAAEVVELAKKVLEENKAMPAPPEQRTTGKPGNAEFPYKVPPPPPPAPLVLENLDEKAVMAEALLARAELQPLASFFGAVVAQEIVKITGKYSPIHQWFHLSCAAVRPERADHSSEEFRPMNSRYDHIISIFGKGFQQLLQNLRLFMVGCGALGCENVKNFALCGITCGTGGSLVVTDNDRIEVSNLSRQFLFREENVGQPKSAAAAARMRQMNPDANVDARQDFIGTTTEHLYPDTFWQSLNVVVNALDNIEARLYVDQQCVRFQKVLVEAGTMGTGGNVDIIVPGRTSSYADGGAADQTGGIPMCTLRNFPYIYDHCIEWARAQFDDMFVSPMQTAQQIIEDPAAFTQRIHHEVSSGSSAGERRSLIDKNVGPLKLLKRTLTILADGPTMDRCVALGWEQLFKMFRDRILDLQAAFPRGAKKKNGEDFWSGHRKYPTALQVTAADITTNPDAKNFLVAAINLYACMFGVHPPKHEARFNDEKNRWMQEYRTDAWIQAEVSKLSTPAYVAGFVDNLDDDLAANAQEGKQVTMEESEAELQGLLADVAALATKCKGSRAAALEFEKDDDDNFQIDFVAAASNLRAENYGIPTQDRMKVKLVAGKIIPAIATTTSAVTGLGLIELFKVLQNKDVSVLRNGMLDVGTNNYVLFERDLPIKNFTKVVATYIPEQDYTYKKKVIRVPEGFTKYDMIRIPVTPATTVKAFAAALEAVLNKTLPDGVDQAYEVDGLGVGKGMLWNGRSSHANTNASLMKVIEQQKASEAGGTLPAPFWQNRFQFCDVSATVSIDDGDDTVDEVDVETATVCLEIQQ
# [3] = molecular target: AMP-activated protein kinase, AMPK (Homo sapiens) (UniProt P54646+O43741+P54619+Q9UGJ0+Q9Y478+Q13131+Q9UGI9); assay: AMP-dependent Kinase enzyme assay. An in vitro enzyme assay that detects ADP turnover that is directly proportional to AMPK activity. This uses naive AMPK that is activated during the assay with MK-8722; format: functional; conditions: 30 µM
# [4] = molecular target: Sialic acid-binding Ig-like lectin 9 (Homo sapiens) (UniProt Q9Y336); assay: Hs-Siglec9 ALPHAscreen SOP 20170721; conditions: 10 µM
# Chain of Sialic acid-binding Ig-like lectin 9 (Homo sapiens) (Q9Y336 whole entry): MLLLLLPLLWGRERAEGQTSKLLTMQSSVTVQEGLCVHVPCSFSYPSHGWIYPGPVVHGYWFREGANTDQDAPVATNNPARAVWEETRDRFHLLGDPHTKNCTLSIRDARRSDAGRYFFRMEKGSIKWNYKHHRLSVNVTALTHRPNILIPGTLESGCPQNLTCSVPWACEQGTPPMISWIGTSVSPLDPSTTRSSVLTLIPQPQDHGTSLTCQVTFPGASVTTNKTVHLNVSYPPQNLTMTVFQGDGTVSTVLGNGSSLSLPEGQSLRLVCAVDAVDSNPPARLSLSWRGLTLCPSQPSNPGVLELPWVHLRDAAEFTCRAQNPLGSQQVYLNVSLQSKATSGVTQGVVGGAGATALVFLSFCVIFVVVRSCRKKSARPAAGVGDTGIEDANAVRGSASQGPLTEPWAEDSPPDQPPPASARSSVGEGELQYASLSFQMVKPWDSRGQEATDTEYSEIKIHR
# Trypanosoma cruzi = assay: Trypanosoma cruzi phosphomannomutase and mannose-1-phosphate guanylyltransferase assay; format: functional; conditions: 10 µM
# [5] = molecular target: T2, Arginase-2, mitochondrial (Homo sapiens) (UniProt P78540); assay: in vitro enzyme assay to detect the production of urea directly proportional to the activity of Arginase II; format: functional; conditions: 33.3 µM; also: in the data most compounds retested in dose-response had high values
# T2 sequence (whole entry): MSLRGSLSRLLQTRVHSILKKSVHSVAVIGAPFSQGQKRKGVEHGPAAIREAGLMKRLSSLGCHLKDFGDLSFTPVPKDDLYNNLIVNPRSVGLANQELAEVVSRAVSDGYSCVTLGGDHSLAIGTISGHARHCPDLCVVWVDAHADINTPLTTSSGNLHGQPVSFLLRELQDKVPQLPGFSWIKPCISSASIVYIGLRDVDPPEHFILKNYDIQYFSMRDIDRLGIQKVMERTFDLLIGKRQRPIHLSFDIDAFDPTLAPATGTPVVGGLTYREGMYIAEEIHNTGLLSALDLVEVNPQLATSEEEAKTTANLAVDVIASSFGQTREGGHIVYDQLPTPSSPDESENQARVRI
# [6] = molecular target: T3, Proteasome subunit beta (Trypanosoma cruzi) (UniProt O96673); assay: Trypanosoma cruzi proteasome chymotrypsin-like activity (TcProtChymo) assay.; also: in the data most compounds retested in dose-response had high values; format: functional; conditions: 9.37 µM
# T3 sequence (whole entry): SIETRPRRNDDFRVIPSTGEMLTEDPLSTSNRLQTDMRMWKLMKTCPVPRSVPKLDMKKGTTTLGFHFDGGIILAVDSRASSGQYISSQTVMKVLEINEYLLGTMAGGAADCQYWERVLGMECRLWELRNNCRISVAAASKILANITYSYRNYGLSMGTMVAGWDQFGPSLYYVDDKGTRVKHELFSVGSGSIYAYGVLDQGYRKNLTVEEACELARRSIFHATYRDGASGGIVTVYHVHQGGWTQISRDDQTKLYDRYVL
# Homo sapiens = organism: Homo sapiens; assay: To identify inhibition of the IFN signalling (Jak-Stat) pathway via expression of an eGFP reporter gene under the control of an IFN-stimulated response element (ISRE) containing MxA promoter.; format: functional; conditions: 30 µM
# [7] = molecular target: T4, Tyrosyl-tRNA synthetase, putative (Trypanosoma cruzi (strain CL Brener)) (UniProt Q4DSP6); assay: Trypanosoma cruzi tyrosyl tRNA synthetase (TcYRS) _High Tyrosine SOP; format: functional; conditions: 30 µM; also: in the data most compounds retested in dose-response had high values
# T4 sequence (whole entry): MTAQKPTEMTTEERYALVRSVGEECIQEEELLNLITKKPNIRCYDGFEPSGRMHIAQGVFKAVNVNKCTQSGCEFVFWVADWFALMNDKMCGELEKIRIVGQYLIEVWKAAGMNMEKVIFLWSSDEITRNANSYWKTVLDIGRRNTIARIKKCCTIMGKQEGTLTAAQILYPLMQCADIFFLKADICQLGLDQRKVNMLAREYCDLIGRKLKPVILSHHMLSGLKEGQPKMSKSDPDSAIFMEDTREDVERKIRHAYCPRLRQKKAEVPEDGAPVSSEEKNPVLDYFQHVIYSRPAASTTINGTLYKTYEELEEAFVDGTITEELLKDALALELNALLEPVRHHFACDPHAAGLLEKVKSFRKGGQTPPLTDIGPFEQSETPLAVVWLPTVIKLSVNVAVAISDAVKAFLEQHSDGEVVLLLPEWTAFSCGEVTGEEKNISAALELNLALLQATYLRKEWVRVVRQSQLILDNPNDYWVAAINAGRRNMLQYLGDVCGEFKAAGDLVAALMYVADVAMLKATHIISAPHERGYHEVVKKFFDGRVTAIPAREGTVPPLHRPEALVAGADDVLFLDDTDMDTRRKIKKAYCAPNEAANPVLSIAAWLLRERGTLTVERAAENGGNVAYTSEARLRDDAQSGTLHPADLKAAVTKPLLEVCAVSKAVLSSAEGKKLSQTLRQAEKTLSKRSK
# [8] = molecular target: T4, Tyrosyl-tRNA synthetase, putative (Trypanosoma cruzi (strain CL Brener)); assay: Trypanosoma cruzi tyrosyl tRNA synthetase (TcYRS) SOP; format: functional; conditions: 30 µM
# [9] = molecular target: Chromo domain-containing protein 1 (Saccharomyces cerevisiae (strain ATCC 204508 / S288c) (Baker's yeast)) (UniProt P32657); assay: ScCHD-1 Enzyme Inhibition Assay; format: functional; conditions: 30 µM; also: in the data most compounds retested in dose-response had high values
# Chain of Chromo domain-containing protein 1 (Saccharomyces cerevisiae (strain ATCC 204508 / S288c) (Baker's yeast)) (P32657 whole entry, the tested form may be a part): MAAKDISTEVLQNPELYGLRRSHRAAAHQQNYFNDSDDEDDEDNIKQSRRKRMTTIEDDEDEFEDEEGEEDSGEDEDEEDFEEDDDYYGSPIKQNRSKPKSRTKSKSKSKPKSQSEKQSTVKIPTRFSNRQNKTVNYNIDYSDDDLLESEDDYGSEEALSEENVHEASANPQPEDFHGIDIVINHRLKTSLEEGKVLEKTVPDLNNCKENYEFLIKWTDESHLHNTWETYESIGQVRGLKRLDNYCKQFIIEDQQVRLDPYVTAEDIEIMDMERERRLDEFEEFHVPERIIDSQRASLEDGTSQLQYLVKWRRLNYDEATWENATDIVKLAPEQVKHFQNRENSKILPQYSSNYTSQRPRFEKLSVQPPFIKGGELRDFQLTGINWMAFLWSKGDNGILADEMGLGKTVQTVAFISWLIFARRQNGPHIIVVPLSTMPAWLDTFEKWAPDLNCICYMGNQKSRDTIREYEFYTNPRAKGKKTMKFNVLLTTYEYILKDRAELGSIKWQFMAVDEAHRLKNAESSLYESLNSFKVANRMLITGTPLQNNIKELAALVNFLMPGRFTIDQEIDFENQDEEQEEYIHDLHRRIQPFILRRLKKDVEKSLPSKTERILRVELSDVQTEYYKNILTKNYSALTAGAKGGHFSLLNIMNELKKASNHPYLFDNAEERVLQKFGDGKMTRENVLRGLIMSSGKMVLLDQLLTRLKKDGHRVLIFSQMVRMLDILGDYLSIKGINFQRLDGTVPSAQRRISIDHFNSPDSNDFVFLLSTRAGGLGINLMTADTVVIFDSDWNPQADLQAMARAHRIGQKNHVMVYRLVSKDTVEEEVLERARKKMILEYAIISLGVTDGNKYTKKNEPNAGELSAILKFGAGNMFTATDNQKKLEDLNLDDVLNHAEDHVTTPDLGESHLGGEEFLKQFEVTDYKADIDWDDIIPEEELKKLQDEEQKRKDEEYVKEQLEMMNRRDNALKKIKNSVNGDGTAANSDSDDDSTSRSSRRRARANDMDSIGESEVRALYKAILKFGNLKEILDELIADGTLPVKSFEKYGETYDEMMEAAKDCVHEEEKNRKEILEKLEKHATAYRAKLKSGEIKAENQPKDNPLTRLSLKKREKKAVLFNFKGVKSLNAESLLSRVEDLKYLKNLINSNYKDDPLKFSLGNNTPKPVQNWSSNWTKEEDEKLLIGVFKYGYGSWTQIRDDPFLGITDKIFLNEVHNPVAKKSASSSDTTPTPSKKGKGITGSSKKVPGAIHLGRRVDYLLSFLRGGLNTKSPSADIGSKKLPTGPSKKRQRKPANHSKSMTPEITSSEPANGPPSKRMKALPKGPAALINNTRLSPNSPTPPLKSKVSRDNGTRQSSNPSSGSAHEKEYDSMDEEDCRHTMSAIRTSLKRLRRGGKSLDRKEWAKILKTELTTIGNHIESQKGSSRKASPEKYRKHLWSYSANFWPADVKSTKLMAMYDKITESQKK
# Chain of Protein translocase subunit SecA (Escherichia coli (strain K12)) (P10408 whole entry): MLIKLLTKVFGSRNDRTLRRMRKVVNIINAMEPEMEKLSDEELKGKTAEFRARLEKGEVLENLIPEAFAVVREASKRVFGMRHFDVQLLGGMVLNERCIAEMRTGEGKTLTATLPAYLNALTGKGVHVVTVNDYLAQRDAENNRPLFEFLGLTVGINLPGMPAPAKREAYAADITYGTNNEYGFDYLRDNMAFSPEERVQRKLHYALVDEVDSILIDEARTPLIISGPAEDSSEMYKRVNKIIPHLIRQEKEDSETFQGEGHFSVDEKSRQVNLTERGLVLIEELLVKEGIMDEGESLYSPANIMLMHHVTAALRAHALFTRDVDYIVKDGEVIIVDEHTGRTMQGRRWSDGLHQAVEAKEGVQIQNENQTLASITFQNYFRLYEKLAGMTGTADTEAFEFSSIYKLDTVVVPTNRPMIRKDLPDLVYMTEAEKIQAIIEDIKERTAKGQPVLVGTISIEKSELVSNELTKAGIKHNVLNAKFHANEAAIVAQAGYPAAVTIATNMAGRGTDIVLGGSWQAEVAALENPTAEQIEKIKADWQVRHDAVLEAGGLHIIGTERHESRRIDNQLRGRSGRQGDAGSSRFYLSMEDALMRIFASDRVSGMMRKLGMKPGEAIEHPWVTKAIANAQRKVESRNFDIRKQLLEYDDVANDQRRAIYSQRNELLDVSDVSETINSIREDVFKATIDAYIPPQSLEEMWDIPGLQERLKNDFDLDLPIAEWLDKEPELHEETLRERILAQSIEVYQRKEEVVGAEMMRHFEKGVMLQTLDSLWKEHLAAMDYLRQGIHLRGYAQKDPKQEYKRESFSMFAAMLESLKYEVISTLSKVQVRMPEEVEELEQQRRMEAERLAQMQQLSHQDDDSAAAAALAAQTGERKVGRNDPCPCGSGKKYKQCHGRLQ
SMILES,Percent Effect [1] [%],Percent Effect [2] [%],Percent Effect [3] [%],Percent Effect [4] [%],Percent Effect (Trypanosoma cruzi) [%],Percent Effect [5] [%],Percent Effect [6] [%],Percent Effect (Homo sapiens) [%],Percent Effect [7] [%],Percent Effect [8] [%],Percent Effect [9] [%]
O=C(CCNC(=O)c1ccoc1)NCc1ccccc1F,2.18,13,3.8,-2.98,-2.45,6.53,19.5,24,5.71,18.8,-3.8
COc1cc(C(=O)N(C2CC2)C2CC(=O)NC2=O)ccc1C (centres undefined),0.67,12.7,4.42,4.45,-7.84,8.37,1.72,24.4,4.43,11.4,-4.59
Cc1nc(C)n(C2CCCN(C(=O)c3ccc(NC4CC4)nc3)C2)n1 (centres undefined),-2.93,-5.41,2.71,10.3,2.14,-4.25,-3.77,8.24,1.98,6.1,4.04
Cc1cc(CN(C)C(=O)C2CCCN(C(=O)c3ccc(Cl)cc3)C2)no1 (centres undefined),-4.75,-39,3.47,5.71,-0.885,-20.7,11.7,0.275,2.15,11.1,-7.95
O=C(CCc1nccs1)N1CCN(c2ccc(Br)cn2)CC1,-7.37,7.79,14.3,-8.09,-1.27,-1.05,-4.12,31.4,2.86,7.06,-21.6
Cc1cn2c(n1)CCC(NC(=O)c1ccc(CS(C)(=O)=O)o1)C2 (centres undefined),-2.09,7.89,0.931,9.84,4.13,0.766,9.52,3.27,3.43,9.76,-9.57
COc1cccc(S(=O)(=O)CCN2CCC3(CC2)OCCO3)c1,-7.81,2.67,-4.97,6.11,3.99,5.21,6.45,6.75,3.83,6.17,-5.65
COc1c(C2CCCN2Cc2cc(C)no2)c(C)nn1C (centres undefined),-1.92,8.11,-4.61,-2.24,-5.11,3.88,11.3,15.9,4.95,11,-0.457
c1csc(-c2noc(CCCN3CCCC3Cn3cccn3)n2)c1 (centres undefined),-4.94,-13.5,-5.55,4.78,0.849,-6.41,-1.98,0.955,4.43,1.24,-1.71
